# Assay outcomes: PubChem, several laboratories
# Sampled rows, rich in hits. Any-hit rate of the full collection: about 2.3%.
# Mcl1-Noxa inh – Mcl-1/Noxa interaction inhibition | TR-FRET Mcl-1/Noxa peptide binding, 2 h | inhibition, % at 21.7 µM | 220,000 compounds, 1.5% hits | AID 1022;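 active means compounds that cut the protein-peptide binding signal by more than 50% relative to plate controls in a single-dose test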;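 further: His-tagged Mcl-1 with rhodamine Noxa BH3 peptide and terbium anti-His antibody; 0% = Mcl-1 plus Noxa peptide wells and 100% = peptide-only wells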
# Bcl-xL primary – inhibitors of human Bcl-xL; inhibition, % at 10.9 µM; GST-Bcl-xL / FITC-Bim BH3 peptide fluorescence polarization; Q07817; 320,000 compounds, 0.7% hits;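 active means inhibition above the mean of all tested compounds plus 3 SD, cutoff set per campaign, cut at about 30% in these data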;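 further: 0% = DMSO wells and 100% = unlabeled Bim-BH3 peptide competitor; inhibitors lower millipolarization by displacing the labeled peptide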
# Bim-Mcl-1 – inhibitors of Bim-Mcl-1 interaction, human; Bead-based flow cytometry, Bim peptide-Mcl-1 binding; inhibition, % at 10 µM; 190,000 compounds, 0.1% hits; Q07820; in the data active means inhibition above about 40%;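 further: 0% = no compound tracer wells and 100% = peptide blocker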
# MCL1 BIM primary – inhibitors of human MCL1 binding to BIM-BH3 peptide; GST-MCL1 / FITC-Bim-BH3 fluorescence polarization; inhibition, % at 10.9 µM; 320,000 compounds, 0.68% hits;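 active means inhibition above the mean inhibition of all tested compounds plus 3 SD, set per campaign, cut at about 40% in these data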;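 further: 0% = DMSO wells and 100% = unlabeled Bim-BH3 peptide control; higher means more loss of mP so more displacement of Bim peptide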
# GLD-1 RNA inh – GLD-1-TGE RNA interaction inhibition (C. elegans); 320,000 compounds, 0.44% hits; inhibition, % at 5.96 µM; Q17339; purified GLD-1 + fluorescein TGE RNA, fluorescence polarization; AID 2280;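 active means percent inhibition above a per-plate cutoff, the plate mean of test compounds plus 3 SD, cut at about 30% in these data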;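 further: 0% = DMSO wells with GLD-1 and probe and 100% = wells lacking GLD-1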
# Target sequence (Q17339 whole entry, looked up): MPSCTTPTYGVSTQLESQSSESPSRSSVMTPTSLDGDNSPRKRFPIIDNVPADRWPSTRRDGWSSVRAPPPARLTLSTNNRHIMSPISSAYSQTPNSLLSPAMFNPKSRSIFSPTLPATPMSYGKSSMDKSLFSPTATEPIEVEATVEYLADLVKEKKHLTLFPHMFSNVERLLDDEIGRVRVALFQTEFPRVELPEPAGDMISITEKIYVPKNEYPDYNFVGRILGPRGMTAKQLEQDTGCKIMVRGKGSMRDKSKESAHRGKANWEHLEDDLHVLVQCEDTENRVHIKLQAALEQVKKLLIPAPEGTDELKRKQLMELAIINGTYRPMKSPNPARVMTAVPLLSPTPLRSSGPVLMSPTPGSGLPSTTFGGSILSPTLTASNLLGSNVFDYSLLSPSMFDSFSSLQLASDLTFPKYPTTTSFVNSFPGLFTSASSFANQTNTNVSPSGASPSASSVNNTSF
# Mcl1-Bid inh – Mcl-1/Bid interaction inhibition; TR-FRET Mcl-1/Bid-Dy647 peptide binding, 1536-well; inhibition, % at 21.7 µM; 220,000 compounds, 0.97% hits;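 active means compounds that cut the binding signal by more than half at the single screening dose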;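 further: His-tagged Mcl-1 with europium anti-His antibody binding Bid BH3 peptide; 0% = Mcl-1 plus peptide wells and 100% = peptide-only wells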
# The depositor's hits bear a star; . = no result given; + = active, no number.
SMILES,Mcl1-Noxa inh,Bcl-xL primary,Bim-Mcl-1,MCL1 BIM primary,GLD-1 RNA inh,Mcl1-Bid inh
Cc1ccc(NC(=O)Cn2nc(-c3ccccc3)nc2-c2ccccc2)c(C)c1,-6,2,-6,-6,8,-24
COc1ccc2[nH]c(=O)c(CN(C(=O)NC3CCCCC3)C3CCCCC3)cc2c1,-1,5,2,6,-4,11
COCCN=c1scc(-c2ccccc2)n1/N=C/c1c[nH]c2ccccc12,18,0,-7,-3,4,-36
Cc1noc(C)c1NC(=O)N(C)C[C@H]1Oc2ccc(NC(=O)Nc3ccc4c(c3)OCO4)cc2C(=O)N([C@H](C)CO)C[C@@H]1C,.,.,.,.,-5,.
COC(=O)c1ccccc1S(=O)(=O)NNC(=O)Nc1ccccc1,.,5,.,6,-3,.
CCN(CC)CCNC(=O)c1ccc(NC(=O)c2ccc3c(c2)CCC3)cc1,.,48*,.,22,14,.
c1ccc2c(c1)nnn2-c1ncnc2sc3c(c12)CCCC3,13,1,1,1,0,80*
Cc1nnc(SCC(=O)NC(=O)NCc2ccco2)n1Cc1ccccc1,53*,-5,-3,8,8,2
CC(C(=O)Nc1cc([N+](=O)[O-])ccc1Cl)N1CCN(c2ccc(O)cc2)CC1 (centres undefined),78*,14,-1,21,2,-62
CCOc1ccc(CC(=O)NCc2ccc3c(c2)cc(C)n3C)cc1,7,1,0,5,11,-46
CCN(C(=O)CSc1ncccn1)c1cccc2ccccc12,.,.,.,.,3,.
O=C1c2ccccc2S(=O)(=O)c2cc(N3CCC(C(=O)N4CCCCC4)CC3)ccc21,.,17,.,-15,-15,.
CC(/C=C1\SC(=S)N(CCCC(=O)Nc2ccc(C(=O)O)c(O)c2)C1=O)=C\c1ccccc1,111*,5,-4,8,3,94*
CC(C)[C@H](NS(=O)(=O)c1ccccc1)C(=O)OCC(=O)NCc1ccc2c(c1)OCO2,.,.,.,.,5,.
O=C(O)COc1ccc(/C=N/NC(=O)c2ccc(-c3csc(Nc4ccc(Cl)cc4)n3)cc2)cc1,88*,.,.,.,.,95*
Cn1c(CNC(=O)c2ccco2)nnc1SCC(=O)N1CCN(c2ccccc2F)CC1,.,-4,.,1,-3,.
O=C(/C=C/c1cccs1)N1CCN(c2ccc(O)cc2)CC1,79*,19,2,12,8,-55
O=c1c(C(c2ccc(O)cc2)c2c(O)nc3n(c2=O)CCS3)c(O)nc2n1CCS2,60*,12,0,-3,-3,-9
CC(N=Cc1cc([N+](=O)[O-])ccc1O)c1ccccc1 (centres undefined),12,6,0,17,-2,6
O=C1NC2=C(C(=O)CCC2)C(c2ccccc2[N+](=O)[O-])N1 (centres undefined),.,51*,.,51*,24,.
Cc1ccc(S(=O)(=O)Nc2ccc(NC(=O)Nc3cccc(C(F)(F)F)c3)cc2)cc1,13,1,0,-3,11,-9
COc1cccc(N2CCN(CC(=O)NC(=O)NCc3ccco3)CC2)c1,62*,6,1,30,2,-50
COc1ccc(CCNc2nc(-c3cccnc3)cs2)cc1OC,11,5,-5,4,6,90*
CC(=O)Nc1ccc(-c2csc(NC(=O)C3CC(=O)N(c4ccc5c(c4)OCCO5)C3)n2)cc1 (centres undefined),87*,5,.,3,0,-31
O=C(O)c1cc(-c2cc(C(=O)O)c3ccccc3n2)nc2ccccc12,.,4,.,8,-4,.
SMILES,Mcl1-Noxa inh,Bcl-xL primary,Bim-Mcl-1,MCL1 BIM primary,GLD-1 RNA inh,Mcl1-Bid inh
CCOC(=O)NNc1ccc2nonc2c1[N+](=O)[O-],97*,17,.,25,2,-10
CC(C)NC(=O)CCCC(=O)NC(C)C,1,9,-1,8,2,-13
Cc1cccn2c(=O)c3cc(C(=O)NCCCn4ccnc4)n(C)c3nc12,31,44*,0,47*,5,-8
O=C(CCSCc1ccccc1Cl)NCc1ccco1,12,8,1,3,1,-23
C/C(=C\COc1ccc2ccc(=O)oc2c1)CC[C@@H](O)C(C)(C)O,.,160*,.,9,5,.
c1cncc(Nc2c3ccccc3nc3ccccc23)c1,.,8,.,10,11,.
O=C(O)Cc1csc(NC(=O)CSc2cccc(C(=O)O)n2)n1,12,-2,.,-1,7,-25
O=C(NC1CCCCC1)c1ccc2snnc2c1,.,6,.,1,-2,.
Cc1ccccc1NS(=O)(=O)c1ccc(OCC(=O)N2CCCC2)cc1,58*,-1,-2,-3,3,4
Cc1cc(F)ccc1NC(=O)c1cc(S(=O)(=O)N2CCCC2)cn1C,.,1,.,-1,-4,.
O=C(CSc1ccsc1[N+](=O)[O-])Nc1cc(F)ccc1F,104*,.,-4,.,.,-11
NS(=O)(=O)c1ccc(CCNC(=O)C2(S(=O)(=O)c3ccc(Cl)cc3)CC2)cc1,.,9,.,8,1,.
COc1ccccc1NC(=O)c1cn(C)c(=O)c2cc(OC)c(OC)cc12,8,4,-6,0,0,84*
Cc1cc(C)cc(N(C(C)C(=O)N2CCCCC2)S(C)(=O)=O)c1 (centres undefined),-26,6,7,1,-1,1
O=C(NC(=S)NCc1cccnc1)c1ccc([N+](=O)[O-])cc1,3,6,-2,10,-1,71*
Oc1ccc(Nc2nc(NCC3CCCO3)c3ccccc3n2)cc1 (centres undefined),55*,.,0,.,.,-32
O=C(/C=C/c1ccco1)Nc1cccc(S(=O)(=O)N2CCOCC2)c1,14,-1,0,-12,0,-11
COC(=O)C1=C(C)N(Cc2ccccc2)C(=NCC(C)C)N[C@H]1c1ccccc1,.,44*,.,31,31*,.
COc1cccc(CN2CC(C(=O)NCCc3ccc(C)s3)CCC2=O)c1 (centres undefined),.,6,.,1,2,.
CCOc1c(C(N)=O)c(-c2ccccc2)c2c(=O)[nH]c3ccccc3n12,3,9,-7,7,2,99*
COc1ccccc1CNC(=O)Cn1nnnc1CN(C)C(C)C,.,1,.,-1,7,.
O=c1cc(O)c2sc(Nc3ccc(F)c(Cl)c3)nc2[nH]1,53*,-11,3,-25,-22,-94
CCCOc1ccc(NC(=O)CC2C(=O)OCC3CCCCN32)cc1 (centres undefined),.,0,.,-2,0,.
Cc1ccc(N(CC(O)CN2CCOCC2)S(=O)(=O)c2ccc([N+](=O)[O-])cc2)cc1 (centres undefined),.,0,.,5,-2,.
